Rows were chosen to be rich in hits. Some 9.2% of all compounds tested hit in one or more screens of this group.
ELG1 DNA repair: ELG1-dependent DNA repair inhibition; Potency, µM (titrated, usually from 46.1 µM), for inactives: at the highest dose activity change, negative = inhibition, most hits filed as inhibitors; AID 504467; 330,000 compounds, 2.3% hits; HEK293T ELG1-luciferase reporter, luminescence, 16 h; DNA damage induced by 5-fluorouridine; note: % is set by controls: 0 for no effect and ±100 for the full control effect; nearly all actives have a fitted effect of over 55% in size
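HEK293T cells expressing luciferase-tagged ELG1 (2,000/well) received 5-Fluorouridine plus compound or DMSO for 16 hr at 37 °C. Luciferase was read by ONE-Glo luminescence after 30 min at room temperature.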
Rab9 promoter act: activates the Rab9 promoter. Huh7 Rab9 promoter-luciferase reporter, luminescence, 24 h. Potency, µM (doses to about 9.22 µM), for the others: top-dose activation, negative = inhibition, actives largely listed as activators. 320,000 compounds, 2.8% hits. AID 485297; note: % of control where 0% means no effect; nearly all actives have a fitted effect of over 60% in size
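Measured in stably transfected Huh7 cells bearing a Rab9 promoter–luciferase construct: 24 h compound treatment at 37 °C, followed by luminescence detection.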
FLuc modulator: inhibits or activates purified firefly luciferase, miR-21 counter-screen; P08659; purified FLuc, Km substrates, luminescence inhibition; Potency, µM (doses to about 57.5 µM), for inactives: at the highest dose activity change, negative = inhibition, actives largely listed as inhibitors; 360,000 compounds, 6.9% hits; AID 588342;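 note: plate controls were vehicle for no effect and reference inhibitor for full effect; nearly all actives have a fitted effect of over 55% in size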
Target sequence (P08659 whole entry, looked up): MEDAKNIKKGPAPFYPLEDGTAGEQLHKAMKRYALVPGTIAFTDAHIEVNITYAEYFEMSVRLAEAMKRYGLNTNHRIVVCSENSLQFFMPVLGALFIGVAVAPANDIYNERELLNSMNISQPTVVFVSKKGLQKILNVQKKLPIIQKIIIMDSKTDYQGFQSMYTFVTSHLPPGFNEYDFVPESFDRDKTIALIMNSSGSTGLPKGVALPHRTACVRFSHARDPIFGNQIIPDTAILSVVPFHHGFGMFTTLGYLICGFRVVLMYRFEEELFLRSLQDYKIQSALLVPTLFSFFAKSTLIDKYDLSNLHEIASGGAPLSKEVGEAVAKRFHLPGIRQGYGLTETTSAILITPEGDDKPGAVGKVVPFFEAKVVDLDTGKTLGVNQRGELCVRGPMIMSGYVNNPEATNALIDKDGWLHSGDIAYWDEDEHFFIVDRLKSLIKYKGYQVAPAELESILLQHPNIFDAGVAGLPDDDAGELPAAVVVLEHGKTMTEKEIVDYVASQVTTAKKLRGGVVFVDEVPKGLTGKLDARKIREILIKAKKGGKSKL
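Purified P. pyralis luciferase (10nM final) with 10uM D-luciferin and 10uM ATP (Km levels) in 50mM Tris acetate pH 7.5, 10mM Mg acetate, 0.01% Tween-20, 0.05% BSA; qHTS 6-point titration, ~60 µM downward; luminescence read.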
SMN2 splice enh: SMN2 splice variant enhancement. HEK293 SMN2-luciferase splicing reporter, luminescence, 30-36 h. Potency, µM (top dose mostly 46.1 µM), without a hit: top-dose activity change, positive = activation, most hits filed as activators. 210,000 compounds, 2.8% hits. AID 1458; note: % of control where 0% means no effect; nearly all actives have a fitted effect of over 55% in size
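qHTS luciferase splicing reporter: luminescence rises when SMN2 exon 7 is included in transfected HEK293 cells. Compound exposure lasted 30-36 h at 37C, with 4.5 mM final sodium butyrate as control, followed by a ONE-Glo read.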
ELG1 genotox: genotoxicity induction in ELG1-luciferase HEK293T cells; HEK293T ELG1-luciferase reporter, luminescence, 16 h; Potency, µM (series often up to 46 µM), for inactives: at the top dose activity change, positive = activation, actives largely listed as activators; 330,000 compounds, 1.3% hits; note: % of control where 0% means no effect; nearly all actives have a fitted effect of over 60% in size
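Luminescence read-out: rising ELG1-luciferase signal, reflecting elevated ELG1 protein under genetic stress, flags genotoxic compounds. Cells were treated for 16 hr at 37 °C before ONE-Glo detection.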
NPC1 prom act: activates the NPC1 promoter. Huh7 NPC1 promoter luciferase reporter, 24 h. Potency, µM (titrated, usually from 9.22 µM), for the others: at the top dose activation, actives largely listed as activators. 320,000 compounds, 2.4% hits; note: % of control where 0% means no effect; nearly all actives have a fitted effect of over 60% in size
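In 1536-well qHTS, Huh7 cells harboring an NPC1 promoter–luciferase construct received compound for 24 h; activation was quantified by luminescence following luciferase reagent addition.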
* marks the source's active call; other numbers are inactive results; ? = inconclusive; nt = not tested or not shown; [ ] = dose if it differs, or a comment. Calls come from the whole dose curve; as a rule, active = well fitted curve in the direction sought with a large enough effect; inconclusive = small, poorly fitted or top-dose-only effect, or another doubt; inactive = no such curve, though single readings can be large; an effect the other way counts as inactive or inconclusive. Potency is the fitted concentration of half-maximal effect.

SMILES	ELG1 DNA repair	Rab9 promoter act	FLuc modulator	SMN2 splice enh	ELG1 genotox	NPC1 prom act
CC(=O)Nc1cccc(C(=O)N/N=C/c2ccc(F)cc2)c1	?	1.4µM*	6µM*	27%[1.84 µM]	16µM*	2.8µM*
COC(=O)COc1ccc2cc(-c3ccccc3)c(=O)oc2c1	9%	-6%	12µM*	nt	-1%[9.26 µM]	0%
COc1ccc(S(=O)(=O)NCC2CCC(C(=O)NCCCN3CCCC3=O)CC2)cc1 (centres undefined)	?	-3%	7%	nt	3%	-1%
N/C(=N\OC(=O)COc1ccccc1Cl)c1ccccn1	?	2.5µM*	4.8µM*	13µM*	9.2µM*	3.2µM*
CCCN1C(=O)/C(=C/c2c(N3CCNC(=O)C3CC(=O)OCC)nc3c(C)cccn3c2=O)SC1=S (centres undefined)	5.8µM*	-1%	1%	nt	-10%	-5%
COc1ccccc1NC(=O)C(C)OC(=O)c1cccc(-n2cnnn2)c1 (centres undefined)	1%	-4%	1%	nt	1%	0%
O=C(CNc1cccc(S(=O)(=O)N2CCCC2)c1)Nc1cccc(F)c1	-18%	-12%	-9%	nt	-6%	5%
CN1CCN(S(=O)(=O)NC[C@H]2O[C@@H](n3cnc4c(N)ncnc43)[C@H](O)[C@@H]2O)CC1	20%	nt	nt	nt	-2%	nt
C/C(=N\NC(=O)c1ccn(C)n1)c1cccc(NC(=O)c2ccncc2)c1	?	-5%	15µM*	-5%	-1%	0%
Oc1ccc(/C=N/N=C/c2ccc(O)c(O)c2)cc1O	3%	-2%	15µM*	nt	11%	-6%
CC(C)OC(=O)Nc1ccc2c(c1)N(C(=O)N1CCN(C)CC1)c1ccccc1CC2	?	?	6µM*	nt	?	?
CC(=O)N1CCc2c(sc3c2c(=O)n(-c2cc(Cl)ccc2C)c(=O)n3C)C1	nt	nt	-6%	3%	nt	nt
Cc1cc(C)nc(N2CCCC(C(=O)NCC(c3ccccc3)c3ccccc3)C2)n1 (centres undefined)	23µM*	-16%	0%	-11%	-1%	-2%
Cc1ccc(/C(N)=N/OC(=O)c2cccc(Cn3cc(C(F)(F)F)ccc3=O)c2)cc1	2%	10%	21µM*	nt	2%	?
O=C(Nc1ccc2oc(-c3ccccc3F)nc2c1)c1ccccc1F	?	3.5µM*	4.8µM*	nt	16%	2.2µM*
CN(C)c1ccc(C(=S)NCc2ccco2)cc1	?	0.45µM*	13µM*	-15%	0.46µM*	?
Cc1cccc(CCNC(=O)c2cnc3c(C)cccn3c2=O)c1	nt	nt	4.3µM*	nt	nt	nt
COc1ccccc1OCC(=O)N/N=C1\CCc2ccccc21	?	2.8µM*	21µM*	nt	8.2µM*	26%
CC(C)(C)c1ccc(/C=C/C(=O)N2CCCCC2)cc1	?	1.6µM*	6.7µM*	13µM*	?	4µM*
CCCCc1ccc(NC(=O)CSCc2cc(=O)[nH][nH]2)cc1	6%	-2%	12µM*	16%	4%	-3%
CCc1ccc(-c2cc(C(=O)N/N=C/c3ccco3)[nH]n2)cc1	8%	1%	?	0%	-7%	13%
CCOc1ccc(C(=O)N2CCc3ccccc32)cc1	?	0.89µM*	15µM*	nt	?	3.5µM*
O=C(Cc1ccc(-n2c(=O)c3sccc3n(CC(=O)Nc3ccccc3F)c2=O)cc1)NCc1ccco1	1%	-1%	4%	-8%	-1%	-1%
O=C(COC(=O)c1n[nH]c(=O)c2ccccc12)Nc1ccccc1	-1%	1%	4%	nt	2%	-1%
COc1ccc(Cn2c(=O)[nH]c3cc(C(=O)NCCc4ccc(S(N)(=O)=O)cc4)ccc3c2=O)cc1	7%	-6%	0%	6%	4%	-7%
SMILES	ELG1 DNA repair	Rab9 promoter act	FLuc modulator	SMN2 splice enh	ELG1 genotox	NPC1 prom act
Oc1[nH]c2ccc(Br)cc2c1N=NC(=S)Nc1ccc(F)cc1	?	-3%	5%	nt	-15%	-3%
CCCCn1c(N)nc2ccccc21	?	3%	4%	-10%	-8%	-1%
CCCN1C(=O)c2ccc(C(=O)Nc3nccs3)cc2C1=O	29%	-5%	?	-16%	5%	-2%
C/C(=N\NS(=O)(=O)c1ccccc1)c1cccc(NC(=O)c2cccc(Cl)c2)c1	-12%	-3%	24µM*	-1%	-3%	2%
Cc1ccccc1CSCC(=O)NCc1ccco1	7%	1%	-4%	15%	6%	-2%
NCCOc1ccccc1-c1ccccc1	0%	4.5µM*	6%	25%	0%	-2%
Cc1ccccc1NC(=O)c1ccc2ccccc2c1	?	?	15µM*	nt	?	?
O=C(NCc1cccs1)c1ccc2c(=O)n3nc(Nc4ccccc4)sc3nc2c1	nt	nt	5%	nt	nt	nt
CCOc1cc(-c2c(C#N)c(N)nc3c2CCc2ccccc2-3)ccc1O	-21%	-2%	-14%	13µM*	15%	-1%
Cc1ccccc1N(Cc1cc(=O)[nH]c2ccccc12)C(=O)C(C)C	8%	-11%	-1%	nt	-1%	-6%
CCOC(=O)c1c(NC(=O)c2cc(C)on2)c2cc([N+](=O)[O-])ccc2n1C	8%	0%	0%	nt	4%	-1%
O=C(N/N=C/c1cc(Cl)cc([N+](=O)[O-])c1O)c1cc(-c2ccccn2)nc2ccccc12	?	-16%	21µM*	nt	10%	-5%
Cc1ccc(-c2ccc(=O)n(CC(=O)Nc3ccc(F)c(Cl)c3)n2)cc1C	nt	nt	-3%	nt	nt	nt
CCOc1ccc(-n2c(SCC(=O)N3CCc4ccccc43)nc3c([nH]c4ccccc43)c2=O)cc1	nt	nt	1%	nt	nt	nt
NS(=O)(=O)c1ccc(CCNc2ncnc3c2c(-c2ccccc2)cn3-c2ccc(F)cc2)cc1	16µM*	-3%	3%	-16%	-8%	-4%
Cc1cccc(C(=O)Nc2sc3c(c2C(=O)Nc2ccccc2)CCC3)c1	nt	nt	?	-12%	nt	nt
Cc1ccc2nc(-c3ccc(Cl)s3)c(Nc3ccc4c(c3)OCCO4)n2c1	nt	nt	?	14%	nt	nt
COC(=O)c1sccc1NC(=O)/C=C/c1c(Cl)cccc1Cl	?	?	12µM*	14µM*	?	21%
CCOC(=O)Cc1c(C)nc2c(-c3cccc(Br)c3)c[nH]n2c1=O	16µM*	1%	21µM*	-88%	-11%	2%
O=C(COc1ccc(Br)cc1)N1CCc2ccccc21	?	2.8µM*	9.5µM*	nt	?	?

Bioassay records as filed in PubChem BioAssay.
